What follows are compounds tested on PLK1. Details: concentration: 1 μM, replicates: in singlicate; n = 1.
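Further: KINOMEscan kinase panel screen.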

Compound | %Inh
CSc1ccc(-c2cc3ncnc(SCC(=O)O)c3s2)cc1 | 0%
CCc1nc(-c2cccc(C)c2)c(-c2ccnc(NCc3ccccc3)c2)s1 | 0%
COCCNC(=O)c1ccc(-c2cc(C(=O)NC3CC3)cc(F)c2C)cc1 [GW868318] | 66%
COc1ccc(COc2cc(-n3cnc4ccccc43)sc2C(N)=O)cc1 [GSK1024304] | 97.4%
O=C(NCCNc1ccnc(Nc2ccc(F)cc2)n1)c1cc2ccccc2s1 [GSK1379874] | 0%
Cc1cccc(-c2nc(Nc3ccc4ncsc4c3)c3ccccc3n2)n1 [GW867588] | 12%
c1ccc(-c2n[nH]cc2-c2ccnc3ccccc23)nc1 [GW271431] | 0%
O=C(NCCNc1ccnc(Nc2ccc(F)cc2)n1)Nc1ccccc1F [GSK1379880] | 100%
Cc1nnc(-c2ccc3occ(-c4ccc(C(C)O)cc4)c3c2)o1 (centres unmarked) | 2%
NS(=O)(=O)c1cccc(-c2ccc3nccc(-c4cccc(S(N)(=O)=O)c4)c3c2)c1 [GW867253] | 24%
CCCCCc1nc2c(N)ncnc2n1CCCCC [SKF-97255] | 19%
Cl.Oc1cccc(Nc2ccnc3cc(-c4ccncc4)ccc23)c1 [GW494601] | 30%
Fc1ccc(-c2ncn(CCCN3CCOCC3)c2-c2cccnc2)cc1 [SB-211743] | 0%
Cc1ccc(C(=O)NCC(N)=O)cc1-n1c(C)cc(OCc2ccc(F)cc2F)c(Br)c1=O | 0%
NS(=O)(=O)CCc1cccc(Nc2nccc(-c3c(-c4cccc(NC(=O)c5c(F)cccc5F)c4)nn4ccccc34)n2)c1 [GSK336735] | 0%
COC(=O)Nc1nc2cc(Oc3ccc(NC(=O)Nc4cc(F)ccc4F)cc3)ccc2[nH]1.Cl [GW701424] | 0%

Compound | %Inh
Cc1cn2c(=O)cc(N3CCOCC3)nc2n1Cc1cccc(Cl)c1Cl [GSK2334006] | 24%
N#Cc1c(N2CCOCC2)sc(-c2ccn[nH]2)c1-c1ccc(Cl)cc1 | 24%
Cc1cccc(Cn2ccn3c(=O)cc(N4CCOCC4)nc23)c1 [GSK2297542] | 14%
COc1ccc(CNC(=O)NC2CCN(c3ccnc(Nc4ccc(OC)cc4)n3)C2)cc1 (centres unmarked) [GSK1379727] | 0%
c1ccc(-c2cc(-c3c[nH]nc3-c3ccccn3)ccn2)cc1 [GW576604] | 0%
COc1cc2c(cc1OCCN1CCN(C)CC1)ncc1c3ccc(C#N)cc3[nH]c21 | 0%
COc1ccc(Nc2nccc(N3CCC(NC(=O)Nc4cccc(C(C)=O)c4)C3)n2)cc1 (centres unmarked) [GSK1379731] | 7%
Cc1ccc(NC(=O)c2ccnc(N3CCN(C)CC3)c2)cc1-c1ccc(C(=O)NCC2CC2)cc1 [GW775604] | 6%
Cc1c(Cn2c(C)nn3c(=O)cc(N4CCOC(C)C4)nc23)cccc1C(F)(F)F (centres unmarked) [GSK2344444] | 0%
O=C(NCCCN1CCOCC1)c1cccc(Nc2nccc(Nc3ccc(Oc4ccccc4)cc3)n2)c1 [GW663929] | 0%
Nc1nc(-c2ccc3c(N)n[nH]c3c2)cc(N2CCCC2)n1 [GSK2227430] | 0%
Nc1nccc(-c2c(-c3ccc(F)cc3)ncn2C2CCN(CC(F)(F)F)CC2)n1 [SB-236560] | 0%
COc1ccc(S(=O)(=O)NC2CCN(c3cc(C)nc(Nc4cccc(C#N)c4)n3)CC2)cc1.O=C(O)C(F)(F)F [GSK1653539] | 0%
CN(C1=C(c2ccccc2)C(=O)NC1=O)c1ccccc1 [SB-334860] | 3%
CN1c2ccc(CNc3ccc(F)cc3)cc2-c2c(cnn2C)S1(=O)=O | 11%
COc1cc(Nc2nccc(N3CCC(NC(=O)c4cccc(NC(C)=O)c4)C3)n2)cc(OC)c1OC (centres unmarked) [GSK1379754] | 0%

What follows are compounds tested on PLK2. Details: concentration: 1 μM, replicates: in singlicate; n = 1.

Compound | %Inh
CSc1ccc(-c2cc3ncnc(SCC(=O)O)c3s2)cc1 | 0%
CCc1nc(-c2cccc(C)c2)c(-c2ccnc(NCc3ccccc3)c2)s1 | 7%
COCCNC(=O)c1ccc(-c2cc(C(=O)NC3CC3)cc(F)c2C)cc1 [GW868318] | 46%
COc1ccc(COc2cc(-n3cnc4ccccc43)sc2C(N)=O)cc1 [GSK1024304] | 90%
COc1cc2ncn(-c3cc(OCc4sccc4Cl)c(C(N)=O)s3)c2cc1OC [GSK448459] | 99.5%
O=C(NCCNc1ccnc(Nc2ccc(F)cc2)n1)c1cc2ccccc2s1 [GSK1379874] | 0%
Cc1cccc(-c2nc(Nc3ccc4ncsc4c3)c3ccccc3n2)n1 [GW867588] | 19%
c1ccc(-c2n[nH]cc2-c2ccnc3ccccc23)nc1 [GW271431] | 0%
O=C(NCCNc1ccnc(Nc2ccc(F)cc2)n1)Nc1ccccc1F [GSK1379880] | 0%
Cc1nnc(-c2ccc3occ(-c4ccc(C(C)O)cc4)c3c2)o1 (centres unmarked) | 0%
NS(=O)(=O)c1cccc(-c2ccc3nccc(-c4cccc(S(N)(=O)=O)c4)c3c2)c1 [GW867253] | 19%
CCCCCc1nc2c(N)ncnc2n1CCCCC [SKF-97255] | 18%
Cl.Oc1cccc(Nc2ccnc3cc(-c4ccncc4)ccc23)c1 [GW494601] | 0%
Fc1ccc(-c2ncn(CCCN3CCOCC3)c2-c2cccnc2)cc1 [SB-211743] | 0%
Cc1ccc(C(=O)NCC(N)=O)cc1-n1c(C)cc(OCc2ccc(F)cc2F)c(Br)c1=O | 0%
NS(=O)(=O)CCc1cccc(Nc2nccc(-c3c(-c4cccc(NC(=O)c5c(F)cccc5F)c4)nn4ccccc34)n2)c1 [GSK336735] | 25%
COC(=O)Nc1nc2cc(Oc3ccc(NC(=O)Nc4cc(F)ccc4F)cc3)ccc2[nH]1.Cl [GW701424] | 0%

Compound | %Inh
Cc1cn2c(=O)cc(N3CCOCC3)nc2n1Cc1cccc(Cl)c1Cl [GSK2334006] | 0%
N#Cc1c(N2CCOCC2)sc(-c2ccn[nH]2)c1-c1ccc(Cl)cc1 | 20%
Cc1cccc(Cn2ccn3c(=O)cc(N4CCOCC4)nc23)c1 [GSK2297542] | 0%
COc1ccc(CNC(=O)NC2CCN(c3ccnc(Nc4ccc(OC)cc4)n3)C2)cc1 (centres unmarked) [GSK1379727] | 0%
c1ccc(-c2cc(-c3c[nH]nc3-c3ccccn3)ccn2)cc1 [GW576604] | 0%
COc1cc2c(cc1OCCN1CCN(C)CC1)ncc1c3ccc(C#N)cc3[nH]c21 | 16%
COc1ccc(Nc2nccc(N3CCC(NC(=O)Nc4cccc(C(C)=O)c4)C3)n2)cc1 (centres unmarked) [GSK1379731] | 0%
Cc1ccc(NC(=O)c2ccnc(N3CCN(C)CC3)c2)cc1-c1ccc(C(=O)NCC2CC2)cc1 [GW775604] | 7%
Cc1c(Cn2c(C)nn3c(=O)cc(N4CCOC(C)C4)nc23)cccc1C(F)(F)F (centres unmarked) [GSK2344444] | 0%
O=C(NCCCN1CCOCC1)c1cccc(Nc2nccc(Nc3ccc(Oc4ccccc4)cc3)n2)c1 [GW663929] | 0%
Nc1nc(-c2ccc3c(N)n[nH]c3c2)cc(N2CCCC2)n1 [GSK2227430] | 0%
Nc1nccc(-c2c(-c3ccc(F)cc3)ncn2C2CCN(CC(F)(F)F)CC2)n1 [SB-236560] | 0%
COc1ccc(S(=O)(=O)NC2CCN(c3cc(C)nc(Nc4cccc(C#N)c4)n3)CC2)cc1.O=C(O)C(F)(F)F [GSK1653539] | 0%
CN(C1=C(c2ccccc2)C(=O)NC1=O)c1ccccc1 [SB-334860] | 2%
CN1c2ccc(CNc3ccc(F)cc3)cc2-c2c(cnn2C)S1(=O)=O | 15%
COc1cc(Nc2nccc(N3CCC(NC(=O)c4cccc(NC(C)=O)c4)C3)n2)cc(OC)c1OC (centres unmarked) [GSK1379754] | 0%
